Results on 7 compounds are retold here after PubChem BioAssay (NCI).

The panel holds about 83,000 compounds, 20% with a hit somewhere; the sample as a whole holds those more often.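 Single-dose data. Exposure time 48 hours. Values below 10 considered active.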 Unmarked numbers belong to inactive results. Activity calls are given as the source filed them.

Holding throughout (assay): NCI-60 one-dose screen, 48 h (100 = growth as untreated, 0 = no growth, -100 = all killed)
Conditions in all cases: 10 µM unless noted

The subject of experiment [1] is NCI-H23 lung.
Experiment [2] deals with NCI-H226 lung.
Experiment [3] concerns NCI-H322M lung.
For experiment [4], the system named is HOP-62 NSCLC.
For experiment [5], the system named is NCI-H460 lung.
In experiment [6] the test system is HOP-92 NSCLC.
For experiment [7], the system named is NCI-H522 lung.
The subject of experiment [8] is A549/ATCC NSCLC.
The test system of experiment [9] is 786-0 renal.
Experiment [10] relates to COLO 205 colon.
Experiment [11] concerns DU-145 prostate.
The test system of experiment [12] is K-562 leukemia.
The subject of experiment [13] is MALME-3M melanoma.
The subject of experiment [14] is MDA-MB-231 breast.
Experiment [15] deals with RXF 393 renal.
Experiment [16] concerns SF-268 CNS.
In experiment [17] the test system is SF-295 CNS.
For experiment [18], the system named is SF-539 CNS.
In experiment [19] the test system is UACC-257 melanoma.
Experiment [20] has as its system M14 melanoma.

For `O=C(CN1C(=O)NC2NC(=O)NC21)N/N=C/c1cccc([N+](=O)[O-])c1` (stereo not given), the growth in experiment [1] is 104%; in [2] it was 94%; in [3], 108%; in experiment [4], 107%; in experiment [5], 107%; in experiment [6], 123%. The growth was 97.3% in experiment [7]; 112% in experiment [8]; 106% in [9]; 122% in experiment [10]; 110% in [11]; 103% in experiment [12]. For the same compound, the growth in experiment [13] is 105%; in experiment [14], 104%; in experiment [15] it was 104%; in [16], 99%; in [17], 102%; in experiment [18] it was 100%. Also, the growth was 118% in [19] and 109% in experiment [20].
On to `COc1cc2c(c(OC)c1OC)CCC(c1cccc(NC(=O)c3cccc(Cl)c3)c1)O2` (stereo not given), for which the growth in experiment [1] is 92.7%; in [2], 79.8%; in experiment [3], 90.3%; in experiment [4], 92.8%; in experiment [5] it was 96.9%; in experiment [6] it was 83.1%. Besides, the growth in [7] was 62.1%; in [8] it was 85%; in [9], 96.7%; in experiment [10] it was 94.2%; in experiment [11], 102%; in experiment [12], 72%. Further, the growth in experiment [13] was 86.6%; in experiment [14] it was 88%; in experiment [15] it was 96%; in [16], 90.6%; in experiment [17], 74.4%; in experiment [18], 103%. Further, the growth is 94.2% in experiment [19] and 86.6% in experiment [20].
With `COc1ccc(Cn2cc3c(c2)-c2oncc2CC3)cc1`, the growth was 79.8% in experiment [1]; 86.9% in [2]; 89.6% in [3]; 58.8% in experiment [4]; 39.9% in experiment [5]; 70.1% in experiment [6]. In addition, the growth was 71% in [7]; 52.1% in experiment [8]; 72.5% in experiment [9]; 68.4% in [10]; 176% in experiment [11]; 20.6% in [12]. Besides, the growth in experiment [13] is 83.2%; in [14], 70.5%; in [15], 75.8%; in experiment [16], 136%; in [17], 58.6%; in experiment [18], 48%. The results for the growth in experiment [19] and in [20] were 85.9% and 29.2%, respectively.
As to `COC(=O)c1nc(-c2ccc(C)cc2)oc1N1CCOCC1`, the growth in experiment [1] is 106%; in experiment [2] it was 94%; in [3] it was 105%; in experiment [4], 98.3%; in experiment [5], 100%; in experiment [6], 102%. The growth was 90.7% in experiment [7]; 88.4% in experiment [8]; 82.3% in experiment [9]; 111% in [10]; 98.1% in experiment [11]; 95.6% in experiment [12]. Also, the growth in experiment [13] is 115%; in experiment [14], 105%; in experiment [15] it was 89.6%; in experiment [16] it was 98.1%; in [17], 99%; in experiment [18], 95.9%. Besides, the growth is 100% in experiment [19] and 102% in experiment [20].
Regarding `C[C@@H]1N=C(c2ccc(Cl)cc2Cl)Nc2nc3ccccn3c2C1=O`, the growth was 61.4% in experiment [1]; 75.7% in experiment [2]; 63.7% in experiment [3]; 52.6% in experiment [4]; 18.7% in [5]; 55.9% in experiment [6]. The growth in experiment [7] was 28.9%; in experiment [8] it was 40.6%; in experiment [9], 73.2%; in [10] it was 22.3%; in [11] it was 64.8%; in experiment [12] it was 23.6%. Further, the growth in experiment [13] is 43.7%; in experiment [14], 64.6%; in experiment [15] it was 80.2%; in experiment [16], 58.9%; in experiment [17], 14.5%; in experiment [18], 53%. Also, the growth was 52.4% in experiment [19] and 31.1% in [20].
`C=C(c1ccc(OC)c(/C=C/C(=O)c2cc(OC)c(OC)c(OC)c2)c1)c1cc(OC)c(OC)c(OC)c1`: the growth in experiment [1] was -33.2% (active); in experiment [2], -38% (active); in experiment [3] it was 17.9%; in [4] it was 11.5%; in experiment [5], -30.6% (active); in experiment [6], 40.2%. In addition, the growth in experiment [7] was -19.3% (active); in experiment [8] it was 9.3% (active); in experiment [9] it was -64.3% (active); in [10] it was -13.6% (active); in experiment [11], 15.6%; in experiment [12], 12.7%. In addition, the growth in [13] was -6.73% (active); in experiment [14] it was 30.4%; in experiment [15], -68.5% (active); in experiment [16] it was 21.7%; in experiment [17] it was 30.5%; in [18], -84.7% (active). Besides, the figures for the growth in experiment [19] and in experiment [20] were 2.85% (active) and 4.85% (active), respectively.
Consider `COc1ccc(/C=N\NC(=O)c2ccc3nc(-c4ccc(Cl)cc4)[nH]c3c2)cc1`, for which the growth in experiment [1] was 41.6%; in experiment [2], 73.8%; in [3], 55.9%; in experiment [4], 30.3%; in [5] it was 5.91% (active); in experiment [6], 36%. The growth is 82.6% in [7]; 12% in experiment [8]; 3.15% (active) in [9]; 22.9% in [10]; 79.3% in [11]; 31.9% in experiment [12]. Further, the growth was 6.53% (active) in [13]; 39.8% in experiment [14]; 43.8% in [15]; 19.9% in experiment [16]; -38.9% (active) in experiment [17]; 42.6% in experiment [18]. The growth in experiment [19] is 54.4%; in [20] it was 26.2%.
